# Reference: the supplement of paper PMC6555819
# Key:
# Experiment in all cases: PBM binding z-score (relative to random genomic background probes); higher = stronger binding; sequences stand for … in GC…GCGATTGACAGCGTAGAATGAAGG
# [1] = tested on: FXR:RXRa (NR concentration 270 nM, RXRa partner concentration 90 nM)
# Summary of the method: (§1)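 Binding buffer was PBS pH 7.4 with 2% milk, 0.02% Triton X-100, 1 mM DTT, 0.2 mg/mL BSA and 0.4 mg/ml salmon testes DNA. In it, ligand-free nuclear receptor dimers were incubated 1 h on custom Agilent 4×180K protein-binding microarrays carrying double-stranded probes. Antibodies against each partner (one per run) detected binding, and z-scores were calculated against random background probes after regression normalization of scanned fluorescence.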
# [2] = tested on: LXRa:RXRa (NR concentration 270 nM, RXRa partner concentration 90 nM)
# Summary of the method: as §1
# [3] = tested on: LXRa homodimer (NR concentration 270 nM)
# Summary of the method: as §1
# [4] = tested on: LXRb:RXRa (NR concentration 270 nM, RXRa partner concentration 90 nM)
# Summary of the method: as §1
# [5] = tested on: LXRb homodimer (NR concentration 270 nM)
# Summary of the method: as §1
# [6] = tested on: PPARa:RXRa (NR concentration 270 nM, RXRa partner concentration 90 nM)
# Summary of the method: as §1
# [7] = tested on: PPARg:RXRa (NR concentration 180 nM, RXRa partner concentration 90 nM)
# Summary of the method: as §1
# [8] = tested on: PPARg:RXRa 270nM:90nM, anti-RXR (NR concentration 270 nM, RXRa partner concentration 90 nM)
# Summary of the method: as §1
# [9] = tested on: PPARg:RXRa 30nM:10nM, anti-RXR (NR concentration 30 nM, RXRa partner concentration 10 nM)
# Summary of the method: as §1
# [10] = tested on: PPARg:RXRa 90nM:30nM, anti-RXR (NR concentration 90 nM, RXRa partner concentration 30 nM)
# Summary of the method: as §1
# [11] = tested on: PPARg:RXRa DBDmut IVT, anti-RXR (DBD mutation: RXRa K156A/R161A, NR concentration 270 nM, RXRa partner concentration 90 nM)
# Summary of the method: as §1
# [12] = tested on: PPARg:RXRa IVT, anti-PPARg (NR concentration 270 nM, RXRa partner concentration 90 nM)
# Summary of the method: as §1
# [13] = tested on: PPARg DBDmut:RXRa IVT, anti-PPARg (DBD mutation: PPARg1 K132A/R137A, NR concentration 270 nM, RXRa partner concentration 90 nM)
# Summary of the method: as §1
# [14] = tested on: PPARg DBDmut IVT, anti-PPARg (DBD mutation: PPARg1 K132A/R137A, NR concentration 270 nM)
# Summary of the method: as §1
# [15] = tested on: PPARg homodimer (NR concentration 180 nM)
# Summary of the method: as §1
# [16] = tested on: PXR:RXRa (NR concentration 270 nM, RXRa partner concentration 90 nM)
# Summary of the method: as §1
# [17] = tested on: PXR homodimer (NR concentration 270 nM)
# Summary of the method: as §1
# [18] = tested on: RARa:RXR (NR concentration 270 nM, RXRa partner concentration 90 nM)
# Summary of the method: as §1
# [19] = tested on: RARa homodimer (NR concentration 270 nM)
# Summary of the method: as §1
# [20] = tested on: RARb:RXRa (NR concentration 270 nM, RXRa partner concentration 90 nM)
# Summary of the method: as §1
Sequence,PBM binding z-score [1],PBM binding z-score [2],PBM binding z-score [3],PBM binding z-score [4],PBM binding z-score [5],PBM binding z-score [6],PBM binding z-score [7],PBM binding z-score [8],PBM binding z-score [9],PBM binding z-score [10],PBM binding z-score [11],PBM binding z-score [12],PBM binding z-score [13],PBM binding z-score [14],PBM binding z-score [15],PBM binding z-score [16],PBM binding z-score [17],PBM binding z-score [18],PBM binding z-score [19],PBM binding z-score [20]
CGAACTAGGTAAAGGACAGTGAATCTCCGCACGC,-0.281,-0.379,-0.301,-0.788,-0.59,1.32,1.51,1.3,-0.0812,0.891,5.6,4.4,0.46,-0.605,0.363,-0.407,-0.167,-0.453,-0.188,1.21
GCTGCTAGGTCATGTTGGTCAGCTAACGGGTACG,3.46,2.59,0.616,1.75,0.329,3.03,1.62,2.3,0.174,1.38,4.28,3.3,0.275,1.15,2.55,1.49,-0.31,2.42,0.287,3.69
TCTCGGAGGACACGAAGGTCAGCGCTTTCCAGAG,1.84,1.77,0.379,1.68,-0.754,2.31,0.453,2.02,2.12,1.93,1.48,1.41,-0.389,-0.884,2.23,2.49,0.985,3.06,0.313,3.95
TAGCCTAGGTCATAGGGCCAGTATAGTACGCATC,4.13,3.13,0.208,2.09,-0.248,3.7,3.32,3.46,1.43,2.75,1.41,2.83,0.326,-0.841,1.14,1.45,-0.088,2.37,-0.213,3.75
CCTACTGGGCCAAAGGACATTGATTCCAATGCTC,-0.0323,-0.0828,-0.295,-0.127,-0.465,2.62,5.82,6.75,5.26,7.73,4.14,4.09,-0.131,-0.115,0.47,-0.488,-0.554,-0.324,-0.235,0.93
CAAACTAGGTCAAGAGGTCAAACTCCGCTTCCCG,7.36,6.74,6.8,5.98,2.74,6.77,10.1,8.55,7.7,9.09,8.21,8.74,4.72,2.13,6.57,6.37,4.12,8.15,2.88,5.41
ATCGAAACGTCGACGAGGTGAGTATACACCGTTT,-0.264,-0.5,-0.605,-0.525,-0.00441,-0.269,0.855,-0.111,-0.111,-0.157,-0.306,0.572,0.364,1.43,-0.489,-0.346,-0.33,-0.0607,0.109,-0.0586
ATCGAAAGGTCGACGAGGAGAGTATACACCGTTT,3.22,3.26,-0.0644,2.71,0.517,4.05,2.55,2.76,1.4,1.8,0.291,1.39,1.26,0.739,1.33,2.4,0.432,3.03,0.544,3.66
CCAACTAGGTCATTGACAGGACAGTGAATAGTAA,4.34,3.06,0.961,2.18,0.671,3.92,5.95,5.66,2.77,5.03,7.67,7.49,1.99,0.953,1.89,1.68,0.805,2.23,1.58,3.77
CCTTACGGGTCCCTGACAGGTTATAGCATTTGGA,-0.274,-0.086,0.128,-0.0575,-0.647,0.0699,0.112,-0.345,-0.32,-0.402,-0.486,-0.544,-1.04,-1.23,0.149,-0.106,-0.274,-0.0622,0.466,0.205
ATATGTGGGTTATCGGGTCATTCAGTTTGCGCAT,3.03,2.75,1.74,3.53,1.8,4.86,6.89,5.78,3.08,5.43,7.02,7.14,3.15,3.66,3.07,3.93,7.1,3.81,2.31,2.42
ATCGAAAGGTCGCAGGTGAGTATACCCACCCGAA,4.98,3.65,0.17,2.74,0.436,5.01,4.34,4.73,1.5,3.31,0.692,2.78,1.46,0.551,1.95,2.89,0.199,3.82,0.721,4.09
CCTACTGGGCCAATAAGGTCATTGATGCCGATAA,2.84,2.93,1.06,3.03,-0.277,4.04,2.89,3.1,0.789,2.38,3.88,4.4,-0.359,-0.0114,1.04,3.77,3.17,3.56,0.431,3.17
GATAGTTGGTCAGTAAAAGGTCACACACCGGTCG,3.47,4.21,4.89,4.06,0.786,4.57,3.46,4.68,2.35,3.8,1,3.26,0.61,0.944,4.23,4.92,1.52,5.65,3.2,4.42
